{"source": "PubChem BioAssay (NCATS)", "data": [{"assay": "qHTS profiling of the MIPE4 collection as inhibitors of Plasmodium falciparum (3D7) proliferation (AID 743344);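 further: scaled between DMSO vehicle wells and 0.29 µM artemisinin as full inhibition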", "details": "P. falciparum 3D7 in erythrocytes, SYBR Green DNA fluorescence, 72 h; at 28.5 µM", "method_in_brief": "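Parasite DNA was quantified by SYBR Green I fluorescence (ex 485, em 535 nm) after overnight lysis in saponin/Triton buffer at room temperature. Cultures at 0.3% parasitemia and 2.5% hematocrit were first exposed to compound for 72 h at 37 C; signals were normalised to artemisinin (0.29 uM) and vehicle wells.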", "units": {"parasite growth, % of DMSO control": "%"}, "values": [{"compound": "CC(=O)OCC1=C(C(=O)O)N2C(=O)[C@@H](N)[C@@H]2SC1", "parasite growth, % of DMSO control": 90.9}, {"compound": "CN[C@@H]1Cc2cccc3[nH]c(=O)n(c23)C1", "parasite growth, % of DMSO control": 92.4}, {"compound": "COc1ccc2c(c1)[C@]13CCCCC1C(C2)N(C)CC3", "note": "(some centres not stated)", "parasite growth, % of DMSO control": 92.5}, {"compound": "C[C@H]([C@H](O)CCC(C)(C)O)[C@H]1CC[C@@]2(O)C3=CC(=O)[C@@H]4C[C@@H](O)[C@@H](O)C[C@]4(C)[C@@H]3CC[C@]12C", "parasite growth, % of DMSO control": 93.7}, {"compound": "COC(=O)[C@@H](N)CCCN=C(N)N[N+](=O)[O-]", "parasite growth, % of DMSO control": 91.3}, {"compound": "C[C@@H]1CC[C@@]2(OC1)O[C@H]1C[C@H]3[C@@H]4CC=C5C[C@@H](O[C@@H]6O[C@H](CO)[C@@H](O[C@@H]7O[C@@H](C)[C@H](O)[C@@H](O)[C@@H]7O)[C@H](O)[C@@H]6O[C@@H]6O[C@@H](C)[C@H](O)[C@@H](O)[C@@H]6O)CC[C@]5(C)[C@@H]4CC[C@]3(C)[C@@H]1[C@H]2C", "parasite growth, % of DMSO control": 57.2}, {"compound": "C[C@]12Cc3cn[nH]c3C[C@@H]1CC[C@@H]1[C@H]2CC[C@@]2(C)[C@H]1CC[C@]2(C)O", "parasite growth, % of DMSO control": 52.2}, {"compound": "C[C@@H]1CC[C@H]2[C@@H](C)C(=O)O[C@@H]3O[C@@]4(C)CC[C@H]1[C@]32OO4", "parasite growth, % of DMSO control": 22.6}, {"compound": "COC[C@H]1OC(=O)c2coc3c2[C@@]1(C)C1=C(C3=O)[C@@H]2CC[C@H](O)[C@@]2(C)C[C@@H]1OC(C)=O", "parasite growth, % of DMSO control": 93.1}, {"compound": "C[C@]12CC[C@@H]3[C@@H](CCC4=CC(=O)CC[C@@H]43)[C@@H]1CC[C@@H]2OC(=O)CCc1ccccc1", "parasite growth, % of DMSO control": 65.4}, {"compound": "COc1cc([C@@H]2c3cc4c(cc3[C@@H](O)C3COC(=O)C32)OCO4)cc(OC)c1O", "note": "(some centres not stated)", "parasite growth, % of DMSO control": 64.9}, {"compound": "O=c1cccc2n1CC1CNC[C@H]2C1", "parasite growth, % of DMSO control": 71.3}, {"compound": "C[C@@H]1O[C@@H](O[C@@H]2C=C3CC[C@@H]4[C@@H](CC[C@]5(C)[C@H](c6ccc(=O)oc6)CC[C@@]45O)[C@@]3(C)CC2)[C@H](O)[C@H](O)[C@H]1O", "parasite growth, % of DMSO control": 79}, {"compound": "CC(C)(O)C=CC(=O)[C@](C)(O)[C@H]1[C@H](O)C[C@]2(C)[C@@H]3CC=C4[C@@H](C=C(O)C(=O)C4(C)C)[C@]3(C)C(=O)C[C@@]12C", "parasite growth, % of DMSO control": 5.63}, {"compound": "Cc1ccccc1-n1c(Cn2ncc3c(N)ncnc32)nc2cccc(C)c2c1=O", "parasite growth, % of DMSO control": 48.8}, {"compound": "Cc1[nH]nc2ccc(-c3cncc(OC[C@@H](N)Cc4c[nH]c5ccccc45)c3)cc12", "parasite growth, % of DMSO control": 18.3}, {"compound": "Clc1ccccc1C(c1ccccc1)(c1ccccc1)n1cccn1", "parasite growth, % of DMSO control": 9.07}, {"compound": "C#C[C@]1(O)C=C[C@@H]2[C@@H]3CCC4=CC(=O)CC[C@@H]4[C@H]3CC[C@@]21CC", "parasite growth, % of DMSO control": 10.4}, {"compound": "CN(C)[C@@H]1C(=O)C(C(N)=O)=C(O)[C@@]2(O)C(=O)C3=C(O)c4c(O)cccc4[C@@](C)(O)[C@H]3[C@H](O)[C@@H]12", "parasite growth, % of DMSO control": 29.4}, {"compound": "C[C@]12CC[C@H]3[C@@H](CCC4=CC(=O)CC[C@@]43C)[C@H]1CC[C@H]2OC(=O)CCC1CCCC1", "parasite growth, % of DMSO control": 7.86}, {"compound": "CC(=Cc1csc(C)n1)[C@@H]1C[C@H]2O[C@]2(C)CCC[C@H](C)[C@@H](O)[C@@H](C)C(=O)C(C)(C)[C@@H](O)CC(=O)O1", "parasite growth, % of DMSO control": 15.3}, {"compound": "COCC1(CO)C(=O)C2CCN1CC2", "note": "(configuration not stated)", "parasite growth, % of DMSO control": 94.3}, {"compound": "O=C(N[C@H]1CN2CCC1CC2)c1ccc(Cl)cc1", "parasite growth, % of DMSO control": 89.4}, {"compound": "C[C@@H]1[C@H](O)[C@@H](C)C=CC=CCCC=CC=CC=CC=C[C@H](O[C@H]2O[C@@H](C)[C@H](O)[C@@H](N)[C@@H]2O)CC2O[C@](O)(C[C@@H](O)[C@H](O)CC[C@@H](O)C[C@@H](O)C[C@@H](O)CC(=O)O[C@H]1C)C[C@H](O)[C@H]2C(=O)O", "parasite growth, % of DMSO control": 94.4}, {"compound": "CCOP(=O)(OCC)C(C)NC(=O)N(CCCl)N=O", "note": "(configuration not stated)", "parasite growth, % of DMSO control": 103}, {"compound": "CCC(=O)OC1CCC2C3CCC4=CC(=O)CC[C@@]4(C)C3CC[C@]12C", "note": "(some centres not stated)", "parasite growth, % of DMSO control": 89.9}, {"compound": "CC[C@@]1(O)C(=O)OCc2c1cc1n(c2=O)Cc2cc3ccccc3nc2-1", "parasite growth, % of DMSO control": 15.1}, {"compound": "CC1=C(O)C(=O)C=C2C1=CC=C1[C@@]2(C)CC[C@@]2(C)[C@@H]3C[C@](C)(C(=O)O)CC[C@]3(C)CC[C@]12C", "parasite growth, % of DMSO control": 8.49}, {"compound": "CC(C)(C)[C@]1(O)C[C@@H]2OC(=O)C[C@@]23C(=O)O[C@@H]2OC(=O)[C@H](O)C213", "note": "(some centres not stated)", "parasite growth, % of DMSO control": 95}, {"compound": "O=C(Nc1ccncc1)C(=O)c1cn(Cc2ccc(Cl)cc2)c2ccccc12", "parasite growth, % of DMSO control": 91}, {"compound": "O=[N+]([O-])c1ncc[nH]1", "parasite growth, % of DMSO control": 89}, {"compound": "COc1cc2cc(c1Cl)N(C)C(=O)C[C@H](OC(=O)C(C)C)[C@]1(C)O[C@H]1[C@H](C)[C@@H]1C[C@@](O)(NC(=O)O1)[C@H](OC)C=CC=C(C)C2", "parasite growth, % of DMSO control": 14}]}]}
